40 compounds from PubChem BioAssay (NCI) can be followed below.

This is part of a sample that, as a whole, favours compounds with a hit. Of some 83,000 tested, about 20% had one in any assay.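 Compound tested at a single concentration for 48 hours in 96-well plates; a percent growth value below 10 was scored as active.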 Values without a mark were called inactive. Activity calls are given as the source filed them.

One assay deals with NCI-H460 lung. The assay is described as follows: NCI-60 one-dose screen, 48 h (100 = growth as untreated, 0 = no growth, -100 = all killed). The following applies: 10 µM unless noted.
Take `C[C@@H]1OCC2(CCN(c3cnc(C(=O)Nc4cc(F)cc5cccnc45)cn3)CC2)[C@@H]1N`: the growth is 93.5%. As for `Cn1c(SCC(=O)c2ccc(F)cc2)nc2ccccc2c1=O`, the growth was 101%. Still for that read-out and setting: next, `O=C(CCCCCC/C=C\c1csc(Br)n1)NO`: 85.8%; `COc1ccc(-c2cc(-c3ccc(N4CCOCC4)cc3)n3c(n2)nc2ccccc23)cc1OC`: 86.3%. The same measure, in the same setting: next, `CN(C)c1cccc2c(S(=O)(=O)Nc3cccc(-c4csc(NC(=O)CCCCCN5CCN(CCO)CC5)n4)c3)cccc12`: 82.6%. Still for that read-out and setting: next, `O=c1nc(Nc2ccc([N+](=O)[O-])cc2O)sc2ccccc12`: 22.1%; `CCc1cc(OC(=O)N2CCC(N3CCCCC3)CC2)ccc1Nc1cc(-c2ccc(-n3cccn3)cc2)[nH]n1`: -15.5% (active). Take `COc1ccc(-c2c(C(N)=O)c(N)n(Cc3nc4ccccc4[nH]3)c(=O)c2C#N)c(OC)c1`: the growth is 105%. Turning to `CCOC(=O)Nc1ccc2c(ccn2C(=O)c2cccc(F)c2)c1`, the growth was 14.8%. The same measure, in the same setting: next, `CN(C)CCCOc1ccc(C(=C(c2ccccc2)C2CCCC2)c2ccc(OCCCN(C)C)cc2)cc1`: -62.6% (active). Still for that read-out and setting: next, `CN1CCC[C@]2(C)[C@H]3CC[C@@H]4[C@@H]5[C@H]6OC[C@@]5(CCC6(C)C)CC[C@@]4(C)[C@]3(C)CC[C@H]2C1(C)C`: 1.69% (active). `CNC(=O)c1cc(-c2ccc(NC(=S)Nc3cccc(C(F)(F)F)c3)cc2)nc2cccnc12`: the growth is 99.4%.

Regarding `CC1(C)C=Cc2cc(/C(N)=N/C(N)=N/c3nc4ccccc4s3)ccc2O1`, the growth was 52.3%. On to `C#Cc1cc(C(=O)Nc2ccc(CNCCN3CCOCC3)c(C(F)(F)F)c2)ccc1C`, for which the growth was 101%. Regarding `CC(C)(O)c1cncc(-c2ccc3ncc(C#N)c(N4CCc5cc(F)c(Cl)cc54)c3c2)c1`, the growth is 11.1%. Same read-out and setting: next, `CN1CCN(Cc2ccc(/C=N/Nc3ccnc4cc(Cl)ccc34)cc2)CC1`: 83.1%; `Cc1ccc(C(=O)CSc2nnc(-c3ccc(-c4ccc(Cl)cc4)nc3C)o2)cc1`: 107%; `Cc1ccccc1N1CCN(C2=C(Cl)C(=O)c3ncccc3C2=O)CC1`: 53.1%. Same read-out and setting: in the case of `O=C1Nc2ccccc2/C1=C/c1ccc(OCC(=O)c2ccccc2)cc1` it was 102%; in that of `CC1=C(C)C(=O)C(Nc2ccc3c(c2)OCCO3)=C(Br)C1=O`, 102%; in that of `CCN(CC)c1ccc(/C=N/NC(=O)c2ccc(S(N)(=O)=O)cc2)c(O)c1`, 4.16% (active). Consider `Cc1ccc(S(=O)(=O)NCCCNc2nc(Nc3ccc(N4CCN(C)CC4)cc3)nc3ccsc23)cc1`, for which the growth was 18.5%.

With `CN1CCN(Cc2ccc(NC(=O)c3cncc(C#Cc4cnc5ccc(NCCO)nn45)c3)cc2C(F)(F)F)CC1`, the growth was -78% (active). Same read-out and setting: in the case of `COC(=O)c1cccc(NC2=C(Cl)C(=O)c3nc(C)ccc3C2=O)c1` it was 101%; in that of `O=C1Nc2cc(Cl)ccc2/C1=C\c1ccc(OCc2ccccc2)cc1`, 104%.

Consider `Cc1ccc(-c2csc(N/N=C/c3cccs3)n2)cc1`, for which the growth was 99.4%. Take `O=[N+]([O-])c1ccc(NC(=S)NNC(=S)Nc2ccc(Br)cc2)cc1`: the growth is 97.6%.

For a further assay, the system named is HOP-92 NSCLC. The assay is described as above. The following applies: 10 µM unless noted.
As to `NC(=O)n1c(=O)n(-c2cccc(C(F)(F)F)c2)c(=O)c2cc(-c3ccc(F)cc3F)ccc21`, the growth is -36.3% (active). Still for that read-out and setting: in the case of `O=C1CSC(c2cn(-c3ccccc3)nc2-c2ccc(Cl)cc2)N1c1ccccc1` (configuration not stated) it was 100%; in that of `COc1ccc(/C=N/NC(=O)CSc2nc(-c3cnccn3)cc(-c3cccs3)c2C#N)cc1`, 63.1%.

On to `C#Cc1cc(OC)c(C(=O)Nc2ccc(F)cc2C(=O)Nc2cccc(S(=O)(=O)C(F)(F)F)c2)cn1`, for which the growth was -65.7% (active). With `CN1c2ccccc2Sc2cc(/C=N/Nc3ccnc4cc(Cl)ccc34)ccc21`, the growth was 82.1%. For the compound `O=C(/C=C/c1cccc(F)c1)c1cccc(OCCCOc2cccc(C(=O)/C=C/c3cccc(F)c3)c2)c1`, the growth was 115%. On the same count and under the same terms, next, `CN1CCN(Cc2ccc(NC(=O)c3cncc(C#Cc4cnc(N)nc4)c3)cc2C(F)(F)F)CC1`: -28.8% (active). Still for that read-out and setting: next, `O=C(CSc1nc2ccccc2c(=O)n1-c1ccc(Cl)c(Cl)c1)Nc1ccc(S(=O)(=O)Nc2ccc(Cl)nn2)cc1`: 72.5%; `Cc1[nH]c(C(=O)Nc2ccc(C(N)=O)cc2N2CCOC(C)C2)c(Cl)c1Cl` (configuration not stated): 107%; `N#Cc1nc(-c2ccccc2)oc1N1CCC(C2(C(F)(F)F)N=N2)CC1`: 90.1%. Same read-out and setting: in the case of `C/C(=C(\c1ccc(O)cc1)c1ccc(OCCN2CCCCCC2)cc1)c1ccc(Cl)cc1` it was -86.8% (active); in that of `COc1ccc(C(=O)c2c(N)c(C#N)cn2-c2ccc(Cl)cc2Cl)cc1`, 101%. Regarding `C#C[C@]1(O)CC[C@H]2[C@@H]3CC=C4c5sc(Nc6cccc(F)c6)nc5CC[C@]4(C)[C@H]3CC[C@@]21C`, the growth was 61.3%. On to `C[C@@H]1OCC2(CCN(c3cnc(C(=O)Nc4cc(F)cc5cccnc45)cn3)CC2)[C@@H]1N`, for which the growth was 45.7%. Turning to `Cn1c(SCC(=O)c2ccc(F)cc2)nc2ccccc2c1=O`, the growth was 61.3%. Take `O=C(CCCCCC/C=C\c1csc(Br)n1)NO`: the growth is 102%. Same read-out and setting: in the case of `COc1ccc(-c2cc(-c3ccc(N4CCOCC4)cc3)n3c(n2)nc2ccccc23)cc1OC` it was -4.32% (active). Still for that read-out and setting: next, `CN(C)c1cccc2c(S(=O)(=O)Nc3cccc(-c4csc(NC(=O)CCCCCN5CCN(CCO)CC5)n4)c3)cccc12`: 37.5%; `O=c1nc(Nc2ccc([N+](=O)[O-])cc2O)sc2ccccc12`: -0.0775% (active); `CCc1cc(OC(=O)N2CCC(N3CCCCC3)CC2)ccc1Nc1cc(-c2ccc(-n3cccn3)cc2)[nH]n1`: 103%. In the case of `COc1ccc(-c2c(C(N)=O)c(N)n(Cc3nc4ccccc4[nH]3)c(=O)c2C#N)c(OC)c1`, the growth was 101%. For `CCOC(=O)Nc1ccc2c(ccn2C(=O)c2cccc(F)c2)c1`, the growth was 76%. Still for that read-out and setting: next, `CN(C)CCCOc1ccc(C(=C(c2ccccc2)C2CCCC2)c2ccc(OCCCN(C)C)cc2)cc1`: -76.3% (active).

On to `CN1CCC[C@]2(C)[C@H]3CC[C@@H]4[C@@H]5[C@H]6OC[C@@]5(CCC6(C)C)CC[C@@]4(C)[C@]3(C)CC[C@H]2C1(C)C`, for which the growth is 50.6%.

`CNC(=O)c1cc(-c2ccc(NC(=S)Nc3cccc(C(F)(F)F)c3)cc2)nc2cccnc12`: the growth was 85%. The same measure, in the same setting: next, `CC1(C)C=Cc2cc(/C(N)=N/C(N)=N/c3nc4ccccc4s3)ccc2O1`: 94.2%; `C#Cc1cc(C(=O)Nc2ccc(CNCCN3CCOCC3)c(C(F)(F)F)c2)ccc1C`: 68.7%; `CC(C)(O)c1cncc(-c2ccc3ncc(C#N)c(N4CCc5cc(F)c(Cl)cc54)c3c2)c1`: -8.73% (active). Still for that read-out and setting: next, `CN1CCN(Cc2ccc(/C=N/Nc3ccnc4cc(Cl)ccc34)cc2)CC1`: 64.3%; `Cc1ccc(C(=O)CSc2nnc(-c3ccc(-c4ccc(Cl)cc4)nc3C)o2)cc1`: 88%. For the compound `Cc1ccccc1N1CCN(C2=C(Cl)C(=O)c3ncccc3C2=O)CC1`, the growth was 118%. Take `O=C1Nc2ccccc2/C1=C/c1ccc(OCC(=O)c2ccccc2)cc1`: the growth was 97.1%. The same measure, in the same setting: next, `CC1=C(C)C(=O)C(Nc2ccc3c(c2)OCCO3)=C(Br)C1=O`: 68.2%; `CCN(CC)c1ccc(/C=N/NC(=O)c2ccc(S(N)(=O)=O)cc2)c(O)c1`: 53.1%; `Cc1ccc(S(=O)(=O)NCCCNc2nc(Nc3ccc(N4CCN(C)CC4)cc3)nc3ccsc23)cc1`: 49.6%. The same measure, in the same setting: next, `CN1CCN(Cc2ccc(NC(=O)c3cncc(C#Cc4cnc5ccc(NCCO)nn45)c3)cc2C(F)(F)F)CC1`: -27.1% (active).

Consider `COC(=O)c1cccc(NC2=C(Cl)C(=O)c3nc(C)ccc3C2=O)c1`, for which the growth is 121%.

Take `O=C1Nc2cc(Cl)ccc2/C1=C\c1ccc(OCc2ccccc2)cc1`: the growth is 109%. As for `Cc1ccc(-c2csc(N/N=C/c3cccs3)n2)cc1`, the growth is 87.3%. As to `O=[N+]([O-])c1ccc(NC(=S)NNC(=S)Nc2ccc(Br)cc2)cc1`, the growth is 99.9%.
